Screening data deposited in PubChem by National Center for Advancing Translational Sciences (NCATS).
An excerpt weighted towards active compounds, which were near 12% of everything screened.
G9a inh = G9a (human) methyltransferase inhibition. 350,000 compounds, 8.8% hits. Potency, µM (doses to about 102 µM), for inactives: at the top dose activity, negative = inhibition, actives largely listed as inhibitors. G9a H3K9 monomethylation, AlphaScreen, 2 h. AID 504332. Q96KQ7; further: on the % scale 0 is the no-effect control and ±100 the full control effect; nearly all actives have a fitted effect of over 75% in size
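G9a (20 nM) preincubated 15 min RT with compounds, then 500 nM biotinylated H3K9 peptide and 20 uM SAM added; 2 h RT reaction. Monomethyl-H3K9 product detected by AlphaScreen with anti-H3K9me1 antibody, streptavidin donor and anti-rabbit IgG acceptor beads.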
Sfp inh = Sfp phosphopantetheinyl transferase inhibition. Q9F4F7. Biochemical Sfp PPTase activity, qHTS. Potency, µM, for inactives: largest response in the series, negative = inhibition, most hits filed as inhibitors. 310,000 compounds, 3.5% hits;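 further: the enzyme is Sfp with the accession as filed and its product quenches rhodamine fluorescence; 0% = enzyme reaction without inhibitor and -100% = no enzyme wells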
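Buffer: 50 mM Hepes-Na pH 7.6, 10 mM MgCl2, 0.01% Nonidet P-40, 0.01% BSA. Enzyme 15 nM, pre-exposed to compound 15 min; substrates then added and fluorescence change tracked over 30 min.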
JMJD2A Tudor = inhibitors of human JMJD2A Tudor domain. Potency, µM (titrated, usually from 114 µM), for the others: at the top dose activity change, negative = inhibition, usual class: inhibitors. AlphaScreen JMJD2A-Tudor / H3K4me3 peptide binding. AID 504339. 390,000 compounds, 4.4% hits. O75164; further: on the % scale 0 is the no-effect control and ±100 the full control effect; nearly all actives have a fitted effect of over 50% in size
HP1b binding inh = inhibitors of HP1-beta chromodomain binding to methylated histone tails | P83916 | AlphaScreen HP1-beta / biotin-H3K9me3 peptide binding | Potency, µM (highest dose often 114 µM), without a hit: at the highest dose activity change, negative = inhibition, hits mostly inhibitors | 390,000 compounds, 0.56% hits; further: nearly all actives have a fitted effect of over 70% in size
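HP1-beta protein (50 nM final) preincubated 30 min at room temperature with biotinylated H3(1-18)K9me3 peptide (50 nM) in PBS pH 7.4, 0.01% Tween-20, then compound added for 30 min. AlphaScreen streptavidin donor/nickel chelate acceptor beads (10 ug/mL final), 30 min dark, luminescence read.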
TDP1 block = blocks human tyrosyl-DNA phosphodiesterase 1. Q9NUW8. Potency, µM (top dose mostly 130 µM), for the others: top-dose activity change, negative = inhibition, usual class: inhibitors. recombinant TDP1, AlphaScreen DNA substrate cleavage. 350,000 compounds, 0.28% hits; further: on the % scale 0 is the no-effect control and ±100 the full control effect; nearly all actives have a fitted effect of over 40% in size
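Signal: AlphaScreen proximity between streptavidin donor and anti-FITC acceptor beads on intact substrate. Reaction: Tdp1 1 nM, substrate 15 nM final, 5 min RT after 15 min compound preincubation.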
BAZ2B inh = blocks human BAZ2B. Q9UIF8. AlphaScreen BAZ2B-H3K14Ac peptide displacement. Potency, µM (top dose mostly 114 µM), for the others: at the highest dose activity change, negative = inhibition, most hits filed as inhibitors. 360,000 compounds, 4.4% hits. AID 504333; further: on the % scale 0 is the no-effect control and ±100 the full control effect; nearly all actives have a fitted effect of over 60% in size
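Inhibition is scored as reduced AlphaScreen emission. The BAZ2B/b-H3(5-23)K14Ac complex (50 nM each) in PBS pH 7.4, 0.01% Tween-20 meets compound (up to 110 uM) for 30 min at RT before bead addition.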
Active calls of the source: *; ? = inconclusive; / = no result shown; [ ] = dose if it differs, or a comment. The call rests on the fitted dose curve; in most records, active means well fitted curve in the direction sought with a large enough effect; inconclusive means small, poorly fitted or top-dose-only effect, or another doubt; inactive means no such curve, though single readings can be large; an effect the other way counts as inactive or inconclusive. Potency means the concentration at half of the fitted maximal effect.

SMILES	G9a inh	Sfp inh	JMJD2A Tudor	HP1b binding inh	TDP1 block	BAZ2B inh
Cc1c(CCO)c(=O)n(-c2ccccc2)n1S(=O)(=O)c1ccc([N+](=O)[O-])cc1	?	-12.7%	-5.3%[57.1 µM]	17.5%	2.3%	-30.4%
CCC/C=C1\CCCOC(C(=O)NCc2ccc(C)o2)(C(F)(F)F)C1 (centres undefined)	/	50.1µM*	-10.3%	33.0%	5.0%	/
COc1ccc(NC(=O)CC(Cc2ccccc2)C(=O)O)cc1 (centres undefined)	3.8%[59 µM]	21.8%	-16.2%	26.6%	2.3%	-29.5%
CCn1ncc(C2=NOC(C(=O)NCc3ccccc3)C2)c1C (centres undefined)	44.7µM*	79.4µM*	-1.3%	-7.7%	4.1%	1.3%
Cc1ccc2c(c1)N(C(=O)N1CCC(C(=O)NC3CCCCCC3)CC1)CCO2	-5.5%[59 µM]	/	-18.8%	2.7%	1.3%	-3.8%
OCCN1CCN(CCOc2cccc(Cl)c2)CC1	/	6.1%	?	26.4%	8.6%	?
COc1cc(NCc2ccccc2)c2ncn(Cc3ccccc3)c2c1	/	/	25.1µM*	?	11.5%	/
CC(C)C(NS(=O)(=O)c1ccc2c(c1)C(C)(C)C(=O)N2C)C(=O)NCc1ccc(F)cc1 (centres undefined)	37.3%	17.6%	-5.0%	34.2%	/	-34.1%
Cc1nn(CCC(N)=S)c2nc(-c3cccs3)cc(C(F)(F)F)c12	10µM*	22.4µM*	-10.4%	-19.7%	3.4%	-19.6%
COc1ccc(Cc2cc(NCc3ccccc3)c3ncn(C(C)C)c3c2)cc1	/	/	39.8µM*	-36.3%	7.9%	/
C#CCOCCOCCOCCNc1nc(N2CCN(C(=O)[C@H]([C@@H](C)CC)n3cc(CCCN=C(N)N)nn3)CC2)nc(N2CCN(C(=O)[C@H](Cc3ccc(O)cc3)n3cc(CCO)nn3)CC2)n1	44.7µM*	-11.9%	?	27.6%	5.3%	?
Cc1ccc(N2CC(C(=O)OCC(=O)c3ccc(C)c([N+](=O)[O-])c3)CC2=O)cc1 (centres undefined)	?	/	-14.3%	4.8%	-8.8%[0.505 µM]	-1.6%
CCN(CC)c1ccc(/C=C2/C(=O)c3ccc(C(=O)O)cc3C2=O)cc1	12.6µM*	?	?	35.5µM*	-8.2%	25.1µM*
COc1ccc(NS(=O)(=O)c2ccc(N3CCCC3)c(NC(=S)Nc3cccc(C)c3C)c2)cc1	1.26µM*	12.6µM*	56.2µM*	?	5.7%	?
COc1ccc(CCN2C(=O)CC(N3CCOCC3)C2=O)cc1OC (centres undefined)	9.8%[59 µM]	5.8%	-6.7%	21.0%	-2.5%	10.5%
C=C(C)Cn1c(SCC(=O)O)nnc1-c1ccccc1	6.2%[12.7 µM]	12.5%	-10.0%	31.1%	3.9%	-30.1%
COC(=O)c1scc(C)c1NC(=O)Nc1ccccc1	26.1%[59 µM]	8.5%	-3.0%	18.0%	-2.8%	1.2%
Cc1coc2c1c(C)cc1oc(=O)c(CC(=O)NCCCN3CCCC3=O)c(C)c12	/	7.8%	-13.6%	45.5%	/	3.6%
CC(=O)c1sc(NC(=O)c2ccc(Br)o2)nc1C	2.2%	5.0%	7.1%	34.6%	6.2%	?
COc1cc(C(=O)N/C(=C\c2cn(C)c3ccccc23)C(=O)NCCN2CCOCC2)cc(OC)c1OC	/	-8.5%	-27.6%	27.5%	1.1%	-22.8%
COc1ccccc1NS(=O)(=O)c1cc(NC(=O)c2ccncc2)ccc1N1CCOCC1	?	79.4µM*	-31.8%	?	2.6%	5.6%
Nc1c(C=C2C=CC(=O)C=C2)c(=O)nc2sc(CC(=O)N3CCOCC3)nn12	/	4.7%	-9.0%	15.6%	2.6%	?
COc1cc(/C=N/NC(=O)c2ccc(CSc3nncn3C)cc2)cc(OC)c1O	12.6µM*	-3.2%	-12.4%	9.0%	2.5%	-19.5%
CCC(CO)Oc1cc(NCc2ccccc2C(F)(F)F)c2ncn(C(C)C)c2c1 (centres undefined)	/	/	44.7µM*	?	9.8%	/
O=C(O)COc1ccc2c(c1)O/C(=C\c1ccco1)C2=O	10µM*	?	20µM*	39.8µM*	/	39.8µM*
SMILES	G9a inh	Sfp inh	JMJD2A Tudor	HP1b binding inh	TDP1 block	BAZ2B inh
C[C@H]1CC[C@]2(O[C@H](CCO)C[C@H](O)[C@H]2O)O1	/	/	-6.5%	47.4%	/	/
O=C(Nc1ccc(-c2ccc3nncn3n2)cc1)c1ccc(Br)o1	-27.9%	5.2%	-15.4%	62.8%	79.4µM*	-34.1%
COc1ccc(-c2nsc(SCC(=O)NCc3ccc4c(c3)OCO4)n2)cc1	25.1µM*	-7.7%	4.2%	49.7%	2.3%	-4.2%
O=C(CCc1ccccc1)Nc1ccc(N2CCCCC2)cc1	8.91µM*	13.1%	-14.9%[57.1 µM]	30.0%	-3.1%	-22.1%
CC1CN(CCOCCOc2ccccc2-c2ccccc2)CC(C)O1 (centres undefined)	1.78µM*	44.7µM*	10µM*	?	/	22.4µM*
COc1ccc(-c2nc(-c3ccc4c(c3)OCO4)[nH]c2-c2ccc(OC)cc2)cc1	-47.1%[59 µM]	15.4%	12.6µM*	?	-4.6%	17.8µM*
COc1ccccc1NC(=O)C1=C(C)Nc2nc(SCc3ccccc3F)nn2C1c1cccs1 (centres undefined)	-23.0%[59 µM]	/	-13.3%	-4.4%	5.9%	-4.1%
Cc1[nH]c2c(C)cccc2c(=O)c1CN1CCCCCC1	-15.9%	7.0%	-6.0%	32.9%	/	-3.7%
CSc1ncccc1C(=O)Nc1ccc(OC(F)(F)F)cc1	13.2%	12.1%	11.2µM*	20.0%	2.4%	-0.2%
Cc1ccc(C(=O)Oc2csc(=S)n2C(=O)c2ccc(C)cc2)cc1	1.12µM*	44.7µM*	?	-6.5%	2.3%	?
CN(C)S(=O)(=O)c1cccc(COC(=O)c2cccnc2Cl)c1	20.3%	5.5%	2.7%	18.8%	-4.0%	8.9%
Cc1ccc(NC(=O)CSc2ncccc2C(=O)Oc2ccccc2Cl)cc1Cl	?	/	-13.1%	31.6%	0.0%	2.3%
COc1ccccc1-c1nc(NCc2cnc(C)cn2)c2ccccc2n1	/	50.1µM*	/	/	/	/
CN(C)c1ccnc2c[cH-]cc12.[Fe].c1ccc(-[c-]2[c-](-c3ccccc3)[c-](-c3ccccc3)[c-](-c3ccccc3)[c-]2-c2ccccc2)cc1 (centres undefined)	?	-24.4%	3.98µM*	3.16µM*	9.5%	1.58µM*
CC(Sc1ncc(C(F)(F)F)cc1Cl)C(=O)NCC1CCCO1 (centres undefined)	-26.3%	-0.5%	1.0%	9.8%	8.1%	13.6%
COc1ccc(NC(=O)c2cccc(C(=O)Nc3ccc(OC)cc3)n2)cc1	70.8µM*	?	/	/	2.4%	-19.1%
